Consider ten molecules from article PMC5540273 (PLoS ONE, 2017).

One assay concerns HPK1. The conditions noted are these: concentration: 1 μM, replicates: in singlicate, n = 1.
A further assay concerns HUNK. As to conditions: concentration: 1 μM, replicates: in singlicate; n = 1.
The test system of another assay is ICK. As to conditions: concentration: 1 μM, replicates: in singlicate, n = 1.
A further assay has as its system IGF1R. The conditions noted are these: concentration: 1 μM, replicates: in singlicate, n = 1.
A further assay relates to T1, IKK-alpha.
T1 construct: gene CHUK
As to conditions: concentration: 1 μM, replicates: in singlicate, n = 1.

Another assay relates to T2, IKK-beta.
T2 construct: gene IKBKB
As to conditions: concentration: 1 μM, replicates: in singlicate, n = 1.

The next assay relates to T3, IKK-epsilon.
T3 construct: gene IKBKE
As to conditions: concentration: 1 μM, replicates: in singlicate, n = 1.

For the next assay, the system named is INSRR. The conditions noted are these: concentration: 1 μM, replicates: in singlicate; n = 1.
For another assay, the system named is INSR. As to conditions: concentration: 1 μM, replicates: in singlicate, n = 1.
The next assay relates to IRAK1. As to conditions: concentration: 1 μM, replicates: in singlicate, n = 1.
The test system of the next assay is IRAK3. As to conditions: concentration: 1 μM, replicates: in singlicate, n = 1.
A further assay deals with IRAK4. The conditions noted are these: concentration: 1 μM, replicates: in singlicate, n = 1.
A further assay relates to ITK. The conditions noted are these: concentration: 1 μM, replicates: in singlicate, n = 1.
The subject of assay [1] is JAK1(JH1domain-catalytic). As to conditions: concentration: 1 μM, replicates: in singlicate, n = 1.
For assay [2], the system named is JAK1(JH2domain-pseudokinase). The conditions noted are these: concentration: 1 μM, replicates: in singlicate, n = 1.
Assay [3] relates to JAK2(JH1domain-catalytic). The conditions noted are these: concentration: 1 μM, replicates: in singlicate, n = 1.
Assay [4] deals with JAK3(JH1domain-catalytic). The conditions noted are these: concentration: 1 μM, replicates: in singlicate, n = 1.
The next assay concerns T4, JNK1.
T4 construct: gene MAPK8
The conditions noted are these: concentration: 1 μM, replicates: in singlicate, n = 1.

In another assay the test system is T5, JNK2.
T5 construct: gene MAPK9
As to conditions: concentration: 1 μM, replicates: in singlicate, n = 1.

The subject of a further assay is T6, JNK3.
T6 construct: gene MAPK10
As to conditions: concentration: 1 μM, replicates: in singlicate, n = 1.

Structures are written as SMILES. “And” between values parts separate entries of the source, which are not always exact repeats. Equal entries are not always repeated. Where two headings read alike, the source gives them in different places.
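Also: KINOMEscan kinase panel screen.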

For the molecule `C[C@@H](Oc1cc(-n2cnc3ccc(NC(=O)NC(C)(C)C)cc32)sc1C(N)=O)c1ccccc1Cl` [GSK346294], the “%Inh” value came to 35% in the assay on HPK1; 0% in the assay with HUNK; 0% in the assay on ICK; 0% in the assay with IGF1R; 0% in the assay with IKK-alpha; 0% with IKK-beta. Further, the “%Inh” value was 23% in the assay with IKK-epsilon; 0% in the assay on INSRR; 0% in the assay with INSR; 15% with IRAK1; 12% in the assay with IRAK3; 0% with IRAK4. Moreover, the “%Inh” value in the assay with ITK is 14%; in [1] it was 2%; in [2], 0%; in assay [3], 0%; in assay [4] it was 0%; with JNK1 it was 0%. The “%Inh” value with JNK2 worked out at 6%; with JNK3 it was 0%.
Turning to `COC(=O)Nc1nc2cc(Oc3ccc(NC(=O)Nc4cc(F)ccc4F)cc3)ccc2[nH]1.Cl` [GW701424], the “%Inh” value with HPK1 stood at 30%; with HUNK, 20%; with ICK it was 0%; with IGF1R, 18%; in the assay with IKK-alpha it was 33%; with IKK-beta it was 4%. Further, the “%Inh” value in the assay with IKK-epsilon came out at 16%; in the assay on INSRR it was 0%; in the assay on INSR, 0%; in the assay on IRAK1, 36%; in the assay on IRAK3 it was 0%; with IRAK4, 6%. Further, the “%Inh” value in the assay on ITK was determined as 0%; in assay [1] it was 26%; in assay [2], 0%; in assay [3], 1%; in assay [4] it was 0%; in the assay on JNK1 it was 0%. The entries for the “%Inh” value in the assay on JNK2 and in the assay on JNK3 were 2% and 0%, respectively.
`COCCNC(=O)c1ccc(-c2cc(C(=O)NC3CC3)cc(F)c2C)cc1` [GW868318]: the “%Inh” value was determined as 4% with HPK1; 7% with HUNK; 40% in the assay on ICK; 3% in the assay with IGF1R; 36% in the assay with IKK-alpha; 29% in the assay with IKK-beta. The “%Inh” value stood at 4% in the assay on IKK-epsilon; 19% in the assay with INSRR; 10% in the assay on INSR; 37% in the assay with IRAK1; 23% in the assay with IRAK3; 13% with IRAK4. Also, the “%Inh” value is on record as 8% with ITK; 0% in assay [1]; 16% in assay [2]; 44% in assay [3]; 0% in assay [4]; 38% in the assay on JNK1. The results for the “%Inh” value in the assay with JNK2 and with JNK3 were 49% and 19%, respectively.
Take `N#Cc1c(N2CCOCC2)sc(-c2ccn[nH]2)c1-c1ccc(Cl)cc1`: the “%Inh” value in the assay on HPK1 is reported as 0%; in the assay with HUNK, 16%; with ICK it was 24%; with IGF1R, 0%; in the assay with IKK-alpha, 10%; in the assay on IKK-beta, 25%. The “%Inh” value in the assay on IKK-epsilon was found to be 0%; in the assay on INSRR it was 0%; in the assay with INSR it was 0%; in the assay on IRAK1, 20%; in the assay with IRAK3, 16%; in the assay on IRAK4, 1%. Further, the “%Inh” value in the assay on ITK came out at 6%; in assay [1] it was 0%; in assay [2] it was 29%; in assay [3], 22%; in assay [4], 0%; with JNK1, 40%. Moreover, the “%Inh” value worked out at 23% in the assay with JNK2 and 43% in the assay with JNK3.
For `COc1cc2c(cc1OC[C@@H](O)CO)ncc1c3ccc(C#N)cc3[nH]c21`, the “%Inh” value in the assay with HPK1 is reported as 0%; in the assay on HUNK, 0%; in the assay on ICK, 0%; in the assay with IGF1R it was 0%; in the assay with IKK-alpha, 51%; with IKK-beta it was 35%. In addition, the “%Inh” value is reported as 40% in the assay with IKK-epsilon; 0% in the assay with INSRR; 0% in the assay on INSR; 97.2% in the assay with IRAK1; 67% in the assay on IRAK3; 99.9% with IRAK4. Moreover, the “%Inh” value with ITK is reported as 13%; in [1], 0%; in assay [2], 11%; in assay [3], 3%; in [4], 59%; with JNK1 it was 15%. Also, the “%Inh” value with JNK2 and with JNK3 was 0% in each case.
For `[2H]C([2H])(c1cccc(C(F)(F)F)c1C)n1ccn2c(=O)nc(N3CCOCC3)cc12` [GSK2336394], the “%Inh” value in the assay with HPK1 is reported as 27%; in the assay on HUNK it was 6%; in the assay with ICK it was 8%; in the assay with IGF1R, 0%; in the assay on IKK-alpha, 10%; in the assay on IKK-beta, 16%. Moreover, the “%Inh” value in the assay on IKK-epsilon was determined as 13%; with INSRR, 0%; in the assay on INSR, 2%; in the assay on IRAK1 it was 16%; in the assay on IRAK3, 0%; in the assay on IRAK4 it was 16%. Also, the “%Inh” value with ITK was 17%; in assay [1], 18%; in [2], 0%; in assay [3], 0%; in [4], 0%; with JNK1 it was 21%. The “%Inh” value amounted to 23% in the assay on JNK2 and 9% in the assay with JNK3.
On to `NCCNS(=O)(=O)c1ccc(-c2ccnc3[nH]ccc23)cc1` [GSK977617], for which the “%Inh” value was 59% and 44% with HPK1 (1 µM); 0% in the assay with HUNK; 19% and 2% in the assay on ICK (1 µM); 8% and 16% in the assay on IGF1R (1 µM); 97.7% and 94.3% with IKK-alpha (1 µM); 99.4% in the assay on IKK-beta (1 µM). For the same molecule, the “%Inh” value was 29% and 32% in the assay on IKK-epsilon (1 µM); 2% in the assay on INSRR; 18% and 4% in the assay on INSR (1 µM); 81% and 65% with IRAK1 (1 µM); 60% and 39% in the assay with IRAK3 (1 µM); 22% and 8% with IRAK4 (1 µM). The “%Inh” value in the assay on ITK (1 µM) is 66% and 44%; in assay [1] (1 µM) it was 38% and 26%; in assay [2] (1 µM), 32% and 25%; in assay [3] (1 µM), 95.6% and 90.8%; in assay [4] (1 µM), 83% and 84%; with JNK1 (1 µM), 42% and 18%. In addition, the “%Inh” value with JNK2 (1 µM) is 30% and 9%; in the assay with JNK3 (1 µM), 27% and 15%.
`O=C1NC(=O)C(N2CCc3ccccc32)=C1c1cccc(Cl)c1` [SB-408010]: the “%Inh” value is 19% with HPK1; 20% in the assay with HUNK; 40% in the assay with ICK; 0% in the assay on IGF1R; 0% in the assay on IKK-alpha; 10% with IKK-beta. Besides, the “%Inh” value with IKK-epsilon, in the assay on INSRR, in the assay on INSR, with IRAK1, with IRAK3 and with IRAK4 was 0% throughout. The “%Inh” value with ITK is 15%; in assay [1], 14%; in assay [2] it was 0%; in assay [3], 0%; in assay [4], 0%; with JNK1, 41%. The “%Inh” value stood at 34% with JNK2 and 29% in the assay with JNK3.
In the case of `Cn1ccc2ncnc(Oc3ccc(NC(=O)Nc4ccncc4)c(Cl)c3)c21`, the “%Inh” value with HPK1 is 0%; in the assay on HUNK, 0%; with ICK, 0%; in the assay on IGF1R, 0%; in the assay with IKK-alpha, 14%; with IKK-beta, 16%. Besides, the “%Inh” value is on record as 0% in the assay with IKK-epsilon; 0% in the assay on INSRR; 11% in the assay with INSR; 8% with IRAK1; 0% in the assay on IRAK3; 7% with IRAK4. Further, the “%Inh” value turned out to be 0% in the assay on ITK; 14% in assay [1]; 0% in assay [2]; 0% in [3]; 0% in assay [4]; 0% in the assay on JNK1. Moreover, the “%Inh” value with JNK2 and in the assay with JNK3 was 0% in each case.
Take `CC(=O)Nc1ccc(COc2ccc(Nc3ccnc4cc(-c5ccccn5)ccc34)cc2)cc1.Cl` [GW440148]: the “%Inh” value is given as 10% in the assay with HPK1; 22% in the assay with HUNK; 0% in the assay with ICK; 0% with IGF1R; 0% with IKK-alpha; 4% in the assay on IKK-beta. The “%Inh” value with IKK-epsilon is 21%; in the assay with INSRR, 0%; in the assay with INSR, 12%; with IRAK1 it was 0%; with IRAK3 it was 6%; in the assay on IRAK4, 0%. In addition, the “%Inh” value with ITK is 0%; in [1], 22%; in assay [2] it was 0%; in [3], 18%; in [4] it was 0%; in the assay with JNK1 it was 0%. Also, the results for the “%Inh” value in the assay on JNK2 and with JNK3 were 17% and 9%, respectively.
